# Bioassay records (PubChem)
# HT1080NT lethal – kills 2HG-producing HT-1080-NT fibrosarcoma cells; HT-1080-NT fibrosarcoma viability, CellTiter-Glo ATP luminescence, 48 h; Potency, µM (doses to about 46.1 µM), inactives show at the top dose activity, negative = less viability, actives largely listed as cytotoxic; 360,000 compounds, 1.6% hits;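 further: NT is the 2HG producing partner of a matched IDH1 knockdown line; 0% = DMSO-treated cells and -100% = media-only wells without cells; nearly all actives have a fitted effect of over 55% in size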
#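 Read-out is CellTiter-Glo luminescence after 10 minutes at room temperature, following 48 hours' compound treatment of HT-1080-NT cells (750 cells/well, RPMI, 5% FBS, 37 degrees C).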
# ATXN viability – viability counter-screen for ATXN expression inhibitors. Potency, µM (highest dose often 56.7 µM), most hits filed as cytotoxic. S2 cells (HEK-293 line with an ATXN2-luciferase reporter) viability, CellTiter-Fluor protease fluorescence, 24 h. AID 651635. 400,000 compounds, 0.49% hits; further: nearly all actives have a fitted effect of over 40% in size
# KB-V1 MDR tox – kills drug-selected multidrug resistant KB-V1 cells | KB-V1 MDR cells viability, CellTiter-Glo, 72 h | Potency, µM (top dose mostly 46.1 µM), usual class: cytotoxic | 400,000 compounds, 3.4% hits; further: on the % scale 0 is the no-effect control and ±100 the full control effect; nearly all actives have a fitted effect of over 60% in size
#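 Cytotoxicity toward P-gp-expressing KB-V1 cells was determined as loss of CellTiter-Glo luminescence after 72 h at 37 degrees C. Compounds were tested in quantitative HTS format across a concentration range, with curves fitted to normalized data.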
# HT1080 IDH1KD tx – HT-1080 IDH1 knockdown cell toxicity (counter line). HT-1080 IDH1 knockdown viability, ATP luminescence, 48 h. Potency, µM (highest dose often 46.1 µM), inactives show at the highest dose activity, negative = toxicity, actives largely listed as cytotoxic. 360,000 compounds, 2% hits. AID 686971;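 further: 0% = DMSO wells and -100% = cell-free medium wells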
#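 Viability of IDH1-knockdown HT-1080 fibrosarcoma cells was assessed by CellTiter-Glo after 48 h at 37 °C with titrated compound; concentration-effect curves were classified by fit quality and response size.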
# ATXN2 expr inh – reduces ATXN2 reporter expression in HEK-293 cells; HEK-293 ATXN2-luciferase reporter, luminescence, 24 h; Potency, µM (titrated, usually from 57 µM), without a hit: at the highest dose activity change, negative = inhibition, usual class: inhibitors; 360,000 compounds, 0.72% hits; AID 1745845; further: on the % scale 0 is the no-effect control and ±100 the full control effect; nearly all actives have a fitted effect of over 55% in size
#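 ATXN2-luciferase reporter cells (luciferase flanked by upstream and downstream ATXN2 gene portions) were treated 24 h at 37 °C with compounds at up to 57 uM. SteadyGlo luminescence gave expression; GF-AFC fluorescence gave viability.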
# KB-3-1 tox – KB-3-1 parental cell cytotoxicity | KB-3-1 viability, CellTiter-Glo ATP luminescence, 72 h | Potency, µM (highest dose often 46.1 µM), most hits filed as cytotoxic | 400,000 compounds, 1.4% hits; further: on the % scale 0 is the no-effect control and ±100 the full control effect; nearly all actives have a fitted effect of over 60% in size
#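 72 h, 37 °C compound treatment of KB-3-1 parental cells; CellTiter-Glo added, 10 min, luminescence read. Data corrected against DMSO-only plates and normalized before curve fitting.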
# * marks the source's active call; other numbers are inactive results; i = inactive; ? = inconclusive; · = no result shown; ! = not active in a repeat; [ ] = another dose, or the depositor's remark. The list is not random: actives were taken first. Their share in the collection is about 6.2%. The call rests on the fitted dose curve; in most records, active means well fitted curve in the direction sought with a large enough effect; inconclusive means small, poorly fitted or top-dose-only effect, or another doubt; inactive means no such curve, though single readings can be large; an effect the other way counts as inactive or inconclusive. Potency means the concentration at half of the fitted maximal effect.
SMILES,HT1080NT lethal,ATXN viability,KB-V1 MDR tox,HT1080 IDH1KD tx,ATXN2 expr inh,KB-3-1 tox
CN(C)C1(CNC(=O)Nc2ccc(Cl)c(Cl)c2)CCCCC1,20.6µM*,?,i,?,?,i
COc1ccc(NC(=O)N2C[C@@H]3C[C@@H](C2)c2cccc(=O)n2C3)c(OC)c1,3.1%,i,i,5.1%,8.7%,i
CCC(=NCCc1c[nH]c2ccccc12)c1c(O)n(C)c(=O)n(C)c1=O,?,i,?,?,-12.4%,?
O=C(Nc1ccc(Cl)cc1)Nc1nccs1,7.31µM*,?,2.59µM*,7.31µM*,-8.1%,4.61µM*
CCCN1CCO[C@@H]2c3cc(O)ccc3OC[C@@H]21,·,·,·,·,13.1%,·
Nc1c(C(=O)NCc2ccco2)c2nc3ccccc3nc2n1Cc1ccccc1,-28.6%,·,i,-30.0%,·,i
CCCCn1c(N)c(C(=O)NCc2cccs2)c2nc3ccccc3nc21,?,i,13µM*,?,-30.1%,?
COc1ccc(-c2nc(CN3C(=O)CN=C(c4ccccc4)c4ccccc43)c(C)o2)cc1OC,·,?,i,·,-26.0%,i
CCC(=NCCc1c[nH]c2ccccc12)c1c(O)n(-c2ccc(C)cc2)c(=O)[nH]c1=O,3.2%,i,20.6µM*,-12.4%,-4.2%,i
COc1ccc(-n2nnnc2C(CCc2ccccc2)N2CCC(n3c(=O)[nH]c4ccccc43)CC2)cc1 (stereo not drawn),16.4µM*,10µM*,?,13µM*,?,?
O=C(c1ccc(C(F)(F)F)cc1)C1CCCN(Cc2ccc(CO)o2)C1 (stereo not drawn),-3.4%,i,18.4µM*,1.8%,·,i
CN1CCN(c2csc3ccc(F)cc3c2=O)CC1,·,i,i,·,2.5%,i
CC1c2ccccc2-n2nncc2CN1CC1CCCCC1 (stereo not drawn),11.4%,i,i,8.8%,-18.3%,i
c1cc2c(cc1NC1=NCCO1)CCCC2,?,?,?,?,7.3%,14.6µM*
CCN(c1cccc(C)c1)S(=O)(=O)c1ccc2c(c1)oc(=O)n2C,-5.4%,i,?,?,-20.3%,i
CC(C)c1ccc(N2C(=O)NC(=O)/C(=C\C=C\c3ccco3)C2=O)cc1,4.11µM*,28.2µM*,?,5.8µM*,?,?
CCOC(=O)c1[nH]c(=O)c2ccccc2c1O,-6.3%[9.24 µM],?,i,-0.2%,0.2%,i
CCOC(=O)[C@]12Cc3cc(OC)ccc3[C@H]1N(Cc1ccccc1)C(=O)c1ccccc12,-2.3%,?,?,0.5%,?,?
CN1CCN(c2ccc([N+](=O)[O-])c(NCc3ccco3)c2)CC1,1.6%,i,11.6µM*,6.3%,-6.1%,i
Cc1ccc(-c2nc3ccccc3c(=O)n2-c2cccc(C)n2)cc1,3.1%,i,i,1.7%,-15.8%,i
COc1ccc(-n2nnnc2C(c2ccccc2OC(F)(F)F)N2CCC3(CC2)C(=O)NCN3c2ccccc2)cc1 (stereo not drawn),?,·,?,16.4µM*,?,?
CCn1nc(/C=C/c2ccccc2)nc2c(=O)n(C)c(=O)nc1-2,4.11µM*,·,?,1.84µM*,?,4.11µM*
CC[C@H]1C(=O)OC[C@H]1Cc1cncn1C,·,i,·,·,·,·
NC[C@@H](CC(=O)O)c1ccc(Cl)cc1,·,i,·,·,·,·
CCCCn1nnnc1C(CCSC)N1CCC(n2c(=O)[nH]c3ccccc32)CC1 (stereo not drawn),-23.5%,?,?,?,-31.4%,i
SMILES,HT1080NT lethal,ATXN viability,KB-V1 MDR tox,HT1080 IDH1KD tx,ATXN2 expr inh,KB-3-1 tox
CC(=O)[C@@H]1CC[C@@H]2[C@@H]3CCC4=CC(=O)CC[C@@]4(C)[C@H]3CC[C@]21C,·,i,·,·,·,·
C/C=C(\C)C(=O)N[C@@H](c1ccccc1)[C@@H](O)C(=O)O[C@H]1C[C@@]2(O)[C@@H](OC(=O)c3ccccc3)C3[C@](C)(C(=O)[C@H](O)C(=C1C)C2(C)C)[C@@H](O)C[C@H]1OC[C@@]31OC(C)=O (stereo partly drawn),0.0411µM*,?,i,0.0058µM*,-15.5%,?
Nc1ccc(N=Nc2ccccc2)cc1,-11.6%,22.4µM*!,i,-14.0%,0.0%,i
O=C1NCN(c2ccccc2)C12CCN(C(CCc1ccccc1)c1nnnn1C1CCCC1)CC2 (stereo not drawn),?,31.6µM*,?,?,?,?
Nc1cc(Cl)c2nonc2c1[N+](=O)[O-],7.31µM*,?,?,11.6µM*,?,16.4µM*
CCOC(=O)c1c(NC(=O)c2c(N)n(CCCOC)c3nc4ccccc4nc23)sc2c1CCCC2,0.0%,i,i,-1.5%,0.1%,i
O=C([O-])c1ccc(-[n+]2c(-c3ccccc3)cc(-c3ccccc3)cc2-c2ccccc2)cc1,?,i,i,3.5%,5.7%,i
O=S(=O)(c1ccc2c(c1)OCCO2)N1CCC(c2nc3ccc(Cl)cc3[nH]2)CC1,11.2µM*,?,2.91µM*,14.1µM*,15.8µM*,i
O=C1NCN(c2ccccc2)C12CCN(C(c1ccccc1OC(F)(F)F)c1nnnn1-c1ccc3c(c1)OCCO3)CC2 (stereo not drawn),?,22.4µM*,i,?,0.0%,?
COc1ccc(-c2nn(-c3ccccc3)cc2C(=O)N2c3ccc(C)cc3C3CN(C)CCC32)cc1 (stereo not drawn),·,i,i,23.1µM*,-26.1%,i
CC(C)c1ccc(N2C(=O)NC(=O)/C(=C\c3cnc(-c4ccccc4)nc3)C2=O)cc1,0.0%,i,?,10.4%,13.7%,i
CN(C)C1(CNC(=O)c2ccc(NS(=O)(=O)c3ccc(Cl)c(Cl)c3)cc2)CCCCC1,-11.1%,i,i,-15.0%,-8.3%,i
COc1ccc(-c2coc3c(C(=O)Nc4cc(OC)c(OC)c(OC)c4)cccc23)c(C)c1,?,?,13µM*,?,?,?
CC(C)[C@H]1C(=O)O[C@H](C(C)C)C(=O)N(C)[C@@H](C(C)C)C(=O)O[C@H](C(C)C)C(=O)N(C)[C@@H](C(C)C)C(=O)O[C@H](C(C)C)C(=O)N1C,4.11µM*,10µM*,?,3.26µM*,7.94µM*,5.8µM*
CC(=NCCN1CCOCC1)c1c(O)n(Cc2ccccc2)c(=O)[nH]c1=O,16.4%,i,i,0.0%,-3.7%,i
Nc1ncnc2c1ccn2[C@@H]1O[C@H](CO)[C@@H](O)[C@H]1O,0.651µM*,3.16µM*,0.206µM*,0.82µM*,1.12µM*,0.184µM*
Cc1cccc(Cc2cnc[nH]2)c1C,·,i,·,·,1.7%,·
